Drawing on PubChem BioAssay AID463173 (ICCB-Longwood Screening Facility, Harvard Medical School, 2010), this text covers survival for 65 compounds.

Structures are written as SMILES. About 4,300 (8.3%) of roughly 52,000 compounds were called active. The sample as a whole holds a higher share of actives than the screen did. Values without a mark were called inactive. Rule as the data show it: active = survival mostly below about 52% (no sharp cut-off); inactive = mostly above about 56%.

The subject of the test is DeltatarO mutant. The experiment in a line: growth inhibition of S. aureus wild type versus tarO mutant, primary screen, teichoic acid synthesis inhibitors, RN4220, OD600 (AID 463173). Conditions: OD600, 18 h, active compounds read low, screened at 18.75 µg/mL (by protocol).
With `Cc1ccc(CNC(=O)CCCn2c(=O)c3ccccc3n(CC(=O)Nc3ccc(C)c(C)c3)c2=O)cc1`, the survival is 78%.

On to `COC(=O)c1c(NC(=O)COc2ccc(OC)cc2)sc2c1CCC(C)C2` (stereo not given), for which the survival was 66%.

For the compound `CCOc1cccc(C(=O)Nc2ccc3oc(-c4cccnc4)nc3c2)c1`, the survival is 56%.

Regarding `COc1cc(NC(=O)C(Cc2ccccc2)NS(=O)(=O)c2cccc3nsnc23)cc(OC)c1` (stereo not given), the survival is 72%.

As to `FC(F)(F)Oc1ccc2c(c1)NC(c1ccncc1)=NC(c1cccs1)=N2`, the survival was 91%.

On to `COc1cccc(CNC(=O)CCCn2ncn3c(cc4occc43)c2=O)c1OC`, for which the survival was 119%.

Consider `Cc1ccc(-n2ccn(CC(=O)c3ccc(F)cc3)c(=O)c2=O)cc1C`, for which the survival is 69%.

With `COc1cccc(Nc2nc3ccc(C(=O)c4ccccc4)cc3n3c(C)nnc23)c1`, the survival was 85%.

With `Cc1cccc(Oc2nc3c(c(=O)n(C)c(=O)n3C)n2Cc2ccccc2)c1C`, the survival is 53%.

Take `COc1cc(NC(=O)c2cc3nc(-c4ccc(C)cc4)cc(C(F)(F)F)n3n2)cc(OC)c1OC`: the survival was 41% (active).

Turning to `CC(=O)Nc1ccc(NCc2cccs2)cc1`, the survival was 101%.

Regarding `Cc1ccc(S(=O)(=O)N2CCCc3cc(NC(=O)c4c(F)cccc4F)ccc32)cc1`, the survival was 73%.

In the case of `Cc1ccc(NC(=O)c2cc(-c3ccc4c(c3)OCO4)on2)cc1`, the survival was 75%.

On to `CCn1c(SCC(N)=O)nc2ccccc21`, for which the survival was 79%.

For the compound `Cc1ccc(NC(=O)/C(C#N)=C\c2ccc(Cl)cc2Cl)cc1C`, the survival is 29% (active).

With `CCOc1ccccc1CNC(=O)Cn1c(=O)c2cccn2c2ccc(F)cc21`, the survival was 68%.

Take `Cc1ccc2c(c1)C(C)(c1ccccc1)CC(C)(C)N2C(=O)c1ccc(F)cc1` (stereo not given): the survival is -4% (active).

As to `COc1ccccc1CNC(=O)c1ccc2c(c1)N(Cc1cc(C)ccc1C)C(=O)c1ccccc1S2`, the survival is 68%.

For the compound `CCc1nn(C(C)C(=O)N2CCN(c3ccccc3)CC2)c(=O)c2cc3occc3n12` (stereo not given), the survival was 82%.

Regarding `CCC(C)[C@@H](C(=O)Nc1ccc(C)cc1)N1Cc2ccccc2C1=O` (stereo not given in full), the survival was 74%.

Regarding `COc1cccc(C(=O)NC(=O)Nc2ccc(-n3nc(C(F)(F)F)cc3C(F)(F)F)cc2)c1`, the survival was 81%.

As to `CC1=C(c2ccc(C)c(C)c2)S(=O)(=O)N=C1N1CCC(C(=O)NCc2ccccc2C)CC1`, the survival is 76%.

For the compound `CCOC(=O)c1cnc(SC)nc1Nc1ccccc1`, the survival was 84%.

Turning to `CCc1nn2c(=O)cc(COC(=O)c3ccccc3NC(=O)COc3ccc(C)c(C)c3)nc2s1`, the survival is 87%.

With `CCCC12CN3CC(C)(CN(C1)C3c1cn(CC)c3ccccc13)C2=O` (stereo not given), the survival was 83%.

In the case of `COc1ccc(CCNS(=O)(=O)c2ccc(N3CCCCS3(=O)=O)cc2)cc1`, the survival is 79%.

For `CCc1ccc(CNC(=O)CSc2cc(=O)n(C)c3ccc(Cl)cc23)cc1`, the survival was 31% (active).

Consider `CCOc1ccc(C2C=C(c3cccc(OC)c3)Nc3nnnn32)cc1` (stereo not given), for which the survival was 45% (active).

Consider `Cc1ccc2nc(-c3ccsc3)c(Nc3ccc(Cl)cc3)n2c1`, for which the survival is 73%.

`CCC(Sc1nc2c(sc3ccccc32)c(=O)n1CCc1ccccc1)C(=O)N(CC)CC` (stereo not given): the survival was 54%.

Consider `COc1ccc2nc(N3CCN(C(=O)c4ccco4)CC3)sc2c1`, for which the survival was 88%.

In the case of `COc1ccc(NC(=O)c2c(NC(=O)COc3ccc(Cl)cc3)sc3c2CCCCC3)cc1`, the survival was 135%.

For `O=C(COc1ccccc1Cl)Nc1cc(-c2ccccc2F)nn1-c1ccccc1`, the survival is 91%.

In the case of `CCC(Cn1nnc2ccccc2c1=O)NC(=O)Nc1ccc(C)cc1C` (stereo not given), the survival is 44% (active).

In the case of `COc1ccc(S(=O)(=O)NCC(c2ccco2)N2CCN(c3ccc(F)cc3)CC2)cc1` (stereo not given), the survival is 84%.

With `CCN1c2ccccc2-n2cccc2C12CCN(C(=O)Nc1ccccc1Br)CC2`, the survival is 91%.

Turning to `Cc1ccccc1NCc1cccn1-c1nnc(N2CCOCC2)s1`, the survival is 112%.

On to `COc1ccc(OC)c(-n2c3c(cc(-c4nc(-c5ccc(Cl)cc5)cs4)c2=O)C(=O)CC(C)(C)C3)c1`, for which the survival is 75%.

In the case of `CCn1cc2nc(SCc3ccccc3)n(Cc3ccc(C)cc3)c(=O)c2n1`, the survival was 93%.

In the case of `Cn1c(=O)c2c(-c3ccccc3Cl)n(-c3cc(Cl)ccc3O)cc2n(C)c1=O`, the survival is 53% (active).

With `CC(=O)Nc1ccc(S(=O)(=O)N2CCC(N3CCN(Cc4ccc(C)cc4)C(=O)C3=O)CC2)cc1`, the survival is 83%.

Consider `Cc1ccc(-c2nsc(NC(=O)c3oc4cc(C)c(Cl)cc4c3C)n2)cc1`, for which the survival is 74%.

Take `CCOC(=O)CSc1nc2sc3c(c2c(=O)n1-c1ccccc1)CCC(C(C)(C)C)C3` (stereo not given): the survival is 58%.

On to `Cc1cccc(N2CCN(C(=O)CN3C(=O)COc4ccc(S(=O)(=O)N5CCCC5)cc43)CC2C)c1` (stereo not given), for which the survival was 77%.

As to `CCOc1ccccc1NC(=O)COc1ccc(S(=O)(=O)NC2CCCCC2)cc1`, the survival is 48% (active).

Consider `CCN(c1ccccc1)c1nnc(NC(=O)Nc2ccc(Br)cc2F)s1`, for which the survival is 97%.

With `Cc1cc(C)n(-c2nc(C)c(C)c(=O)n2CC(=O)Nc2ccc([N+](=O)[O-])cc2)n1`, the survival is 77%.

Regarding `COc1ccc(-c2nc3nc(C)cc(N4CCN(c5cccc(C(F)(F)F)c5)CC4)n3n2)cc1`, the survival is 45%.

`NC(=O)NC(=O)c1nc2nonc2[nH]c1=O`: the survival is 91%.

Consider `N#Cc1cc2c(ccc3ccccc32)oc1=O`, for which the survival is 71%.

For the compound `CCOc1ccccc1C(=O)Nc1ccc2nc(N(CC)CC)cc(C)c2c1`, the survival was 65% (active).

Consider `COc1ccc(CCn2c3c(c(=O)[nH]c2=O)C(NC(=O)c2ccc(C(C)(C)C)cc2)(C(F)(F)F)C(=O)N3)cc1OC` (stereo not given), for which the survival was 91%.

On to `CCCCCCn1c(CNC(=O)c2ccccc2)nc2ccccc21`, for which the survival is 66%.

With `Cc1ccc(C(=O)N2CCC(C(=O)O)CC2)cc1`, the survival was 90%.

Regarding `Cc1c(Cl)cccc1NC(=O)c1ccc2c(c1)CCN2S(=O)(=O)c1ccccc1`, the survival was 39% (active).

Regarding `CCN(CCCNC(=O)c1cc2cc3cc(OC)ccc3nc2s1)c1cccc(C)c1`, the survival was 46% (active).

Consider `Cc1ccc(CCNC(=O)C(CC(C)C)NS(=O)(=O)c2ccc3c(c2)oc(=O)n3C)cc1` (stereo not given), for which the survival was 93%.

In the case of `Cc1ccc(NC(=O)c2c(C)oc3ccc(O)c(CN4CCCC4)c23)c(C)c1`, the survival was 67%.

`CCC(Sc1nc2nccnc2c(=O)n1Cc1ccc(C)cc1)C(=O)NC1CCCCC1` (stereo not given): the survival is 39% (active).

Regarding `Cc1ccc2nc(-c3ccsc3)c(Nc3ccc(C(C)C)cc3)n2c1`, the survival is 124%.

For the compound `O=C(Nc1ccc2nn(-c3ccccc3)nc2c1)c1ccccc1`, the survival is 97%.

For the compound `CCCOc1ccc(CNC(=O)C(CC)n2nc(C)c3sc4ccccc4c3c2=O)cc1` (stereo not given), the survival was 69%.

For the compound `Oc1ccc(/C=C/c2nc(-c3ccccc3O)n(-c3ccccc3)n2)c(O)c1`, the survival was -3% (active).

As for `CCCC1=Nc2cc(C(=O)NCc3ccc(OC)cc3)ccc2Sc2ccc(C)cc21`, the survival is 70%.

`COc1ccc(CN=C(N)N=C(N)N)cc1`: the survival was 95%.
